INHIBITION data for 52 compounds are collected here from ChEMBL document CHEMBL4513216, “Probing the Open Global Health Chemical Diversity Library for Multistage-Active Starting Points for Next-Generation Antimalarials” (ACS Infect Dis, 2020).

Molecules are shown by their SMILES. Hit rate of the full screen: of about 69,000 compounds, about 8,600 (12%) showed an effect of 50% or more. Shown is part of a subset that was picked to be rich in strong results.

For the assay, the system named is Plasmodium berghei. Put plainly: Screen against P. berghei liver stage (PbLuc), transformed with Luciferase, at 10uM. In kind it is functional, HepG2. Particulars: tested at 10 uM.
As to `O=C(c1ccc2c(c1)CCC2)N1CCC(c2n[nH]c(C3CC3)n2)CC1`, the INHIBITION was -19.6%. With `CCN(CCCNc1ncnc2cc(F)c(F)cc12)S(C)(=O)=O` the figure was -4.93%; with `Cc1cc(CN(C)C2CCCN(Cc3noc(C)n3)C2)no1` (configuration not stated), -14.7%.

As for `CSc1cccc(NC(C)C(=O)Nc2nccs2)c1` (configuration not stated), the INHIBITION came to 44.4%. Take `Cc1nc(C)n(CC2CCCN(CC3CCCCC3)C2)n1` (configuration not stated): the INHIBITION came to 15.6%. With `COc1ccnc(CN(C)C(=O)CSc2nnc(N)s2)c1` the figure was 71.4%. The same measure for `CC(NCc1cnc(C2CCC2)s1)c1cccc(-n2ccnc2)c1` (configuration not stated): 29.7%; for `CN1CC2(CCN(C(=O)c3ccc4nonc4c3)CC2)CC1=O`: -6.01%. The same measure for `CCN1CCC(CNS(=O)(=O)N2CCc3ccccc3C2)C1` (configuration not stated): 45.4%; for `COc1ccc(OC)c(Sc2ncccc2C(=O)NCC2CC2)c1`: 23.3%. As for `CNC(=O)C1CCN(CC(=O)Nc2cc(C(C)C)no2)CC1`, the INHIBITION is 53%.

For `CCN(CC)S(=O)(=O)N1CCCN(CC2CCCO2)CC1` (configuration not stated), the INHIBITION came out at 41.7%. The same measure for `Cc1nc[nH]c1-c1c(-c2ccccc2)ncn1C1CCNC1` (configuration not stated): 31.3%; for `CN1C[C@@H](C(=O)NC2CCCC2)[C@@]2(COc3ccc(F)cc3C2=O)C1`: 23.85%. `Cc1cncnc1C1CCN(CC(N)=O)CC1`: the INHIBITION amounted to -16.9%. The same measure for `CCc1ncc(CNCc2cccnc2N(C)C)cn1`: -0.29%; for `CC(C)CNC(=O)CNc1c(NCc2ccco2)c(=O)c1=O`: 31.3%; for `O=C(CO[C@@H]1CC[C@H]2[C@H]1OCCN2Cc1ccccn1)N1CCCC1`: 54.1%.

As to `Cc1nc(C2CCCN2C(=O)Cc2ccc(F)cc2)nc(O)c1C` (configuration not stated), the INHIBITION came to -10.5%. With `CNc1nc2c(s1)C(=O)CN(C(=O)NCc1ccccc1)C2` the figure was 42.9%. With `c1nnc(Nc2cncc(C3CCCN3)n2)s1` (configuration not stated) the figure was 13.285%; with `CCc1ncc2c(n1)CN(Cc1ncc(C(C)(C)C)o1)CC2`, 20%. The same measure for `CN1CCOC(CNC(=O)C2(c3ccccc3)CCC2)C1` (configuration not stated): 57.4%; for `O=C1OCCC1N1CCN(c2ccccn2)CC1` (configuration not stated): 59.3%. Regarding `CCOC(=O)[C@H]1[C@@H](O)C(=O)N(C)C12CCN(C(=O)OCC)CC2`, the INHIBITION is 20%. The same measure for `Cc1cnccc1N1CCCN(C(=O)CCCn2ccnc2C)CC1`: -2.48%; for `CN(C)Cc1cnc2n1CCN(C(=O)Cc1ccsc1)CC2`: 11.3%; for `CC(C)Cc1noc(CN2CCCN(C(=O)c3cccc(Cl)c3)CC2)n1`: 68.3%.

As to `CNc1ncc(-c2ccnn2C2CCN(C(C)=O)CC2)cn1`, the INHIBITION is 42.6%. With `COc1ncnc2c1CCN(C(=O)NCc1cccnc1)CC2` the figure was -18.2%; with `Cc1ncc2c(c1-c1noc(-c3cscn3)n1)CCNC2`, 58.8%; with `CN1CCCC(c2cccc(CCC(=O)NCC3(C)COC3)n2)C1` (configuration not stated), 13%. The same measure for `CC(=O)N1N=C(c2ccncc2)OC1C(=O)N(C)CCc1ccccc1` (configuration not stated): 0.618%. With `Cc1ccccc1-n1cc(CN(C)C(=O)CC2C(=O)NCCN2C)cn1` (configuration not stated) the figure was 42.3%. `CC1(C)CC(N(Cc2ccccc2)Cc2cccnc2)CC(C)(C)N1`: the INHIBITION is 65.4%. The same measure for `CN(C)[C@@H]1CN(Cc2ccccc2O)C[C@H]1c1cn(C)c2ccccc12`: 49.5%. With `Cc1ncsc1CNCC(C)c1nc2ccccc2o1` (configuration not stated) the figure was 50%.

For the compound `O=S(=O)(Cc1ccccc1)NCc1ccco1`, the INHIBITION was 11.5%. Regarding `Cn1cc(-c2nc(C3CCN(CC4CC4)CC3)cc3c2ncn3C)cn1`, the INHIBITION is given as 61.5%. For the compound `Cc1occc1C(=O)N(CCN(C)C)Cc1ccccn1`, the INHIBITION is reported as 51.3%. Turning to `Cn1cc(C[C@H]2[C@H](N3CCOCC3)CCN2C2CCOCC2)cn1`, the INHIBITION is recorded as 0.804%. As for `Cc1cccc(NC(=O)c2csc(NCC(C)C)n2)n1`, the INHIBITION is given as -27.5%. The same measure for `Cn1cnc2c1CCN(Cc1csc(C3CCCC3)n1)C2`: -19.9%; for `O=C(NCc1noc(C2CCCO2)n1)c1cn2ccsc2n1` (configuration not stated): 25.9%; for `CN(C)C(=O)N1CCC2(CC1)CN(Cc1ccccn1)C(=O)CO2`: 30.4%.

As to `CCc1cnc(N2CC[C@@H]3CN(C(C)=O)CCO[C@@H]3C2)nc1`, the INHIBITION is on record as 45.8%.

As to `CC(C)c1nn(C)c(N(C)C)c1CNCc1cscn1`, the INHIBITION is -11%. Turning to `Cn1ccnc1C(=O)N[C@@H]1CN(Cc2ccc(F)cc2)[C@@H]2CCCO[C@@H]21`, the INHIBITION is given as 49.4%. With `COC(=O)c1ccc(CN[C@@H]2COC[C@H]2Cc2cc(C)no2)cc1` the figure was 0.301%; with `CC(=O)Nc1ccc(S(=O)(=O)N2CCOC(Cn3ccnc3)C2)cc1` (configuration not stated), -36.4%. The same measure for `COCC1CN(S(=O)(=O)c2cccc(F)c2)Cc2nccn2C1` (configuration not stated): 41.2%; for `CCOCCOCc1cccc(CNc2cncc(-n3cccn3)n2)c1`: 24.2%.
